Experimental findings from PubChem BioAssay AID2782 (National Center for Advancing Translational Sciences (NCATS), 2010) are described below.

SMILES strings stand for the structures. Inconclusive results are not listed. A number with no mark means an inactive call. The source made the active and inactive calls. The call rests on the fitted dose curve; in most records, active means well fitted inhibition curve with a large enough effect in the polarisation, with a control signal flat (not every such curve was filed as active); inconclusive means small, poorly fitted or top-dose-only effect, or effect the other way, or a change in a side signal; inactive means no such curve, though single readings can be large or run the other way; the % refers to the polarisation.
On the % scale 0 is the no-effect control and ±100 the full control effect; potency means the concentration at half of the fitted maximal effect.

This assay is described as follows: Confirmation of Inhibitors Targeting the Menin-MLL Interaction in MLL Related Leukemias: Competition With Texas Red Labeled MLL-derived Mutant Peptide. The settings on record: fluorescence polarization, Texas Red MLL peptide displacement; series mostly up to 94.6 µM; FP change, negative = inhibition: at the top concentration. The method, boiled down: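 FP competition using menin at 200 nM with Texas Red-labeled mutant MLL peptide (50 nM) plus fluorescein MLL-w.t. peptide (25 nM) in 50 mM Tris-HCl pH 7.5, 50 mM NaCl, 1 mM DTT, 0.05% BSA; compound added, 1 hr ambient; polarization read per label.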
Background: Fluorescence polarisation rises when a labelled molecule tumbles more slowly, as on binding a larger partner.
For the compound `O=C(NCC1CCCO1)c1ccc(OC2CCN(C(=O)C3CC3)CC2)cc1` (configuration not stated), the “FP change, negative = inhibition” value is 14.1%.
For `COc1ccccc1NS(=O)(=O)c1cc(N2Cc3ccccc3C2=N)ccc1N1CCOCC1`, the Potency is 50.1 µM (active).
For `O=C(CCn1nc(-c2ccccc2)ccc1=O)N1CCN(c2ccccn2)CC1`, the “FP change, negative = inhibition” value is 19.1%.
Still for that read-out and setting: with `O=C(c1cc2c(=O)n3ccccc3nc2s1)N1CCOCC1` the figure was -18.6% [at 288 µM].
Same read-out and setting: the value for `Cc1ccc(NS(=O)(=O)c2csc(C(N)=O)c2)cc1C` was 4.48% [at 288 µM]; that for `Cc1nc(C)c(-c2ccc(SCc3ccccc3F)nn2)s1` was 20.8%.
Take `CCCC(c1nnnn1Cc1cccs1)N1CCN(C2CCCC2)CC1` (configuration not stated): the Potency is 112 µM (active).
With `O=S(=O)(Nc1cccc(-c2cn3cccnc3n2)c1)c1ccccc1`, the “FP change, negative = inhibition” value is -23.2% [at 288 µM].
Take `CCOC(=O)c1cnc2ccc(OC)cc2c1Nc1ccc(N2CCN(C)CC2)cc1`: the Potency was 141 µM (active).
On to `Cc1c(F)cccc1NS(=O)(=O)c1ccc2c(c1)c(C)cc(=O)n2C`, for which the “FP change, negative = inhibition” value is -11.4%.
The same measure, in the same setting: with `COc1ccc(NC(=O)NC2(C(=O)N3CCOCC3)CCCCC2)cc1` the figure was 2.58%.
For the compound `COc1ccccc1C(=O)Nc1ccnn1C1CCN(CC2CC=CCC2)CC1` (configuration not stated), the Potency is 126 µM (active).
On the same count and under the same terms, with `Cc1cc(N/N=C/c2ccc(O)cc2)c2cccc(C)c2n1` the figure was 71 µM (active).
With `O=C(C1=C(O)C(=O)N(CCN2CCOCC2)C1c1cccc(Br)c1)c1cccs1` (configuration not stated), the “FP change, negative = inhibition” value is -3.49% [at 288 µM].
Same read-out and setting: the value for `Cn1c(=O)n(C)c2cc3[nH]cnc3cc21` was 10.9%.
On to `c1cc(CN2CCCNCCNCCCNCC2)ccc1CN1CCCNCCNCCCNCC1`, for which the Potency was 22.4 µM (active).
With `CCCc1nc2c(=O)[nH]c3ccccc3c2o1`, the “FP change, negative = inhibition” value was 10.2%.
For `COc1ccccc1CC(=O)Nc1ccc(-c2noc(COc3ccc(Br)cc3)n2)cc1`, the Potency was 71 µM (active).
Consider `COCC(=O)Nc1cccc2ccccc12`, for which the “FP change, negative = inhibition” value is -27.4%.
The same measure, in the same setting: the value for `CCOC(=O)Cn1c2ccccc2n2nc(CCC(=O)O)c(=O)nc12` was -1.21%; that for `O=S(=O)(NCCc1c[nH]c2ccccc12)c1ccccc1` was 2.62% [at 288 µM]; that for `CCOC(=O)N1CCN(Cc2nnc(-c3ccccc3C)o2)CC1` was 17.8%.
`CN(C)c1ccc(N=Nc2ccc(C(=O)O)cc2)cc1`: the Potency is 141 µM (active).
For `COc1ccc(N(C(=O)c2ccncc2)S(=O)(=O)c2ccc(Cl)cc2)cc1`, the “FP change, negative = inhibition” value was 4.85%.
The same measure, in the same setting: with `CCc1nn(C)c2c(=O)c(=O)c2n(C)[nH]1` the figure was -13%; with `N#CC1=C(N)OC2=C(C(=O)CC(c3ccco3)C2)C1c1ccc(OCc2c(F)cccc2Cl)cc1` (configuration not stated), 66.6% [at 288 µM].
Take `Cc1sc2ncnc(NC3CCN(Cc4ccccc4)CC3)c2c1C`: the Potency was 28.2 µM (active).
Turning to `O=C(c1cc(F)c(F)cc1Cl)N1CCN(c2ncccn2)CC1`, the “FP change, negative = inhibition” value was 13.9%.
On the same count and under the same terms, with `Cc1cc(N2CCOCC2)nc2ccc(Cl)cc12` the figure was 1.95%; with `Cn1ncc2c(N3CCCCC3)nc(NCCCO)nc21`, -1.8%.
`C[C@H](NC(=O)c1cc2c(cn1)[nH]c1ccccc12)C(=O)O`: the Potency was 56.4 µM (active).
Turning to `CCC(c1nnnn1Cc1ccc(F)cc1)N1CCN(C2CCCCC2)CC1` (configuration not stated), the Potency was 35.5 µM (active).
